In the library only some 3.3% were active in any assay of this set; here they are far more common.
Arbovirus anti: antivirals against arbovirus infection. arbovirus infection cell-based antiviral screen. inhibition, % at 10 µM. 200,000 compounds, 0.37% hits; in the data active = inhibition above about 30%
PERK inhibitor: blocks human PERK kinase; Q9NZJ5; CHO PERK-DD fusion, SEAP luminescence translation reporter; inhibition, % at 5.6 µM; 220,000 compounds, 0.17% hits; AID 1416;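 active = inhibition above the mean inhibition of all tested compounds plus 3 SD, set separately per screening campaign, cut at about 2.9% in these data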;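 note: PERK kinase domain activated by AP20187 dimerizer at 100 nM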
WT yeast gro inh: growth inhibition of WT yeast, mitochondrial fusion screen; inhibition, % at 10 µM; 190,000 compounds, 2.1% hits; mitochondrial fusion phenotypic screen, WT strain; AID 1362; in the data active = inhibition above about 58%; tested in S. cerevisiae
ROMK mod: modulators of human ROMK potassium channel. P48048. Tet-inducible ROMK, thallium flux fluorescence; actives lie on both sides. B-score at 10 µM. 130,000 compounds, 2% hits. AID 1918;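 active = signal ratio slope over the read window, or its plate-corrected B-score, at least 3 SD from the plate mean, either direction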;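 note: B-score of the F/F0 ratio slope over 7 to 12 s after thallium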
Target sequence (P48048 whole entry, looked up): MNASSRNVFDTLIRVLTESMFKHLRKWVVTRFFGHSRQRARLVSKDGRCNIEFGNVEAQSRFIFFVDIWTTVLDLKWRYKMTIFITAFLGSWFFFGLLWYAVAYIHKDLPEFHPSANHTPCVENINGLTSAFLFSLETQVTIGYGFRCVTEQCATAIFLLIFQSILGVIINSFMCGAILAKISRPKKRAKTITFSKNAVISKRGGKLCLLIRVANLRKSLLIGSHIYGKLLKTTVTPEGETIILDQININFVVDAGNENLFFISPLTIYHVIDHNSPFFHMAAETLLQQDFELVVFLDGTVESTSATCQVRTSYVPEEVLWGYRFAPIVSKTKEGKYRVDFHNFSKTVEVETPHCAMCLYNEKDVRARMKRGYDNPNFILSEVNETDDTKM
Hits are given with their value; – = inactive; · = no result shown.

SMILES	Arbovirus anti	PERK inhibitor	WT yeast gro inh	ROMK mod
Cc1ccccc1NC(=O)CSC(N)=O	–	3.1	–	·
CCCC1CC(C)(c2csc(Nc3ccc(OCC)cc3)n2)OC1=O (centres undefined)	–	–	69	·
CCCCCNC(=O)c1ccc2c(=O)n(CCCN3CCCC3=O)c(=S)[nH]c2c1	–	–	–	–
O=C(Nc1ccc(OC(F)(F)F)cc1)c1[nH]ncc1[N+](=O)[O-]	30	–	–	–
Cc1ccc(C(NC(=O)NC(C)c2ccccc2)C(Cl)(Cl)Cl)cc1F (centres undefined)	–	–	64.0	·
Cn1cc(CN(CCCN2CCOCC2)C(=S)Nc2cccc(Cl)c2)c2ccccc21	–	–	–	–
O=[N+]([O-])c1cc(/C=N/O)ccc1Oc1cccc(Cl)c1	–	–	72	–
COc1ccc2c3c([nH]c2c1)C1CC2C(CC(O)C(OC)C2CO)CN1CC3 (centres undefined)	·	4.1	·	–
Cc1cc(/C=C2/C(=N)N3C(=NC2=O)SN=C3S(C)(=O)=O)c(C)n1-c1ccc(F)cc1	37	–	–	–
O=C(COC(=O)c1ccc([N+](=O)[O-])s1)NCc1ccccc1	–	–	–	·
CCOC(=O)c1sc(NC(=O)CSc2n[nH]c(CC(C)C)n2)nc1C	–	–	–	–
O=C1CSC(c2ccccc2Br)N1c1ccc(Cl)cn1 (centres undefined)	–	–	67	·
Cc1ccc2nc(N(CCCN(C)C)C(=O)c3sc4ccccc4c3Cl)sc2c1	–	–	89	·
S=C(Nc1cccc(Cl)c1)N(CCCN1CCCC1)Cc1cccn1Cc1ccc(Cl)cc1	–	–	81	·
CC1CCCN(C(=O)N2c3ccccc3Sc3ccccc32)C1 (centres undefined)	–	–	69	–
CS(=O)(=O)n1nc(OC(=O)c2cccc3ccccc23)cc1N	–	–	·	–
O=C(Nc1ccccc1N1CCCCC1)c1ccccc1F	–	–	81	–
O=C(O)c1ccc(-c2nc(-c3ccc(Cl)cc3)cs2)cc1	41	–	–	–
N#Cc1c2ccc(O)cc2n2ccccc12	–	–	–	-4.7
c1ccc(CSc2ccc(-c3cccnc3)nn2)nc1	30.4	–	–	–
Cn1c(=O)c(C(=O)Nc2ncccc2O)c(O)c2ccccc21	–	–	–	·
Cc1nnc(SCC(=O)Nc2cc(-c3cc(C)c(C)cc3C)nn2-c2ccccc2)s1	–	–	63	–
Nc1nc(-c2ccc(Cl)cc2)nn1C(=O)c1cccs1	–	–	–	–
O=C(c1cccc(COc2ccc(Cl)cc2Cl)c1)N1CCN(c2ccccn2)CC1	–	–	77	·
O=[N+]([O-])c1ccc(N/N=C\c2cccn2-c2ccccc2)nc1	–	–	61	–
SMILES	Arbovirus anti	PERK inhibitor	WT yeast gro inh	ROMK mod
Nc1ccc(Sc2cnn(-c3ccccc3)c(=O)c2Cl)cc1	–	–	–	·
CC(=O)Nc1ccc(S(=O)(=O)N2CCSC2c2ccc(Cl)cc2)cc1 (centres undefined)	–	–	78	·
Cc1ccc(-c2csc(=S)[nH]2)cc1	–	–	–	10
CCOC(=O)CNc1nc(Cl)c(C#N)s1	–	–	–	–
Cc1ccc2nc(-c3ccccc3)c(CN3CCN(c4ccccc4F)CC3)n2c1	–	–	83	–
O=C(CNCc1ccccc1Cl)Nc1ccccc1N1CCCCC1	–	–	80	–
CCOC(=O)c1c(C)[nH]c(C(=O)COC(=O)c2ccc(N3CCCC3=O)cc2)c1C	–	–	–	·
Cc1onc(-c2ccccc2Cl)c1C(=O)Nc1sc2c(c1C(N)=O)CCC(C)C2 (centres undefined)	–	–	69	–
Cc1nn(C)cc1CNCc1c(C(=O)N2CCCCC2)nc2c(C)cccn12	–	–	–	–
CCCCNC(=O)C1CCN(S(=O)(=O)c2cnc[nH]2)CC1	–	–	71	·
Cc1ccc(C(=O)Nc2scc(-c3ccccc3)c2C(=O)O)o1	62	–	–	–
COc1ccccc1N1CCN(C(c2cccs2)C(C)NC(=O)c2cccs2)CC1 (centres undefined)	–	–	–	–
CCc1ccccc1NC(=O)C1C(c2ccccc2)C1(Cl)Cl (centres undefined)	–	–	81	·
COc1ccc(/C=N/Nc2ccccn2)cc1O	·	–	·	·
O=C(C1=C[C@H](c2csc3ccccc23)C[C@H](OCc2ccc(CO)cc2)O1)N1CCN(Cc2ccc3c(c2)OCO3)CC1	–	–	98	·
O=c1cc(N2CCCCC2)c(-c2ccccc2)nn1Cc1ccc(Cl)cc1	–	–	–	·
Cc1cc(C)cc(N(CCC#N)C(=O)CSc2nc3nc(C)cc(C)n3n2)c1	–	–	–	·
Cc1ccc(Nc2nc(-c3c(C)nc4ncccn34)cs2)cc1	–	–	–	·
CC(Sc1nnc(-c2ccccc2Br)n1-c1cccc(C(F)(F)F)c1)C(N)=O (centres undefined)	–	–	–	·
CC(Oc1ccc(Cl)cc1Cl)C(=O)NCCC1=CCCCC1 (centres undefined)	–	–	–	–
CCOC(=O)N/N=C/c1c(F)cccc1F	–	–	–	–
Cc1[nH]c2ccccc2c1C(=O)COC(=O)c1ccc[n+]([O-])c1	·	–	·	·
Cc1ccc(NC2=C/C(=N/S(=O)(=O)c3cccs3)c3ccccc3C2=O)cc1C	–	–	–	–
COC(=O)c1c(NC(=O)c2nc3nc(C)cc(C(F)F)n3n2)sc2c1CCC2	–	–	60	–
CCOC(=O)C1=C(CC)Nc2ccccc2N=C1NC(=O)c1cc(S(=O)(=O)N(C)C)ccc1Cl	–	–	–	–
SMILES	Arbovirus anti	PERK inhibitor	WT yeast gro inh	ROMK mod
C=CCNC(=O)c1onc(CSc2ccc(F)c(F)c2)c1C(=O)O	–	3.1	–	·
CC1=C/C(=N\NC(=S)Nc2cccnc2)CC(C)(C)C1	–	–	–	3
Cc1cccc(S(=O)(=O)NCCc2ccccc2)c1	–	–	–	–
Cc1nc(NS(=O)(=O)c2ccccc2C)c2c3c(sc2n1)CCC3	38	–	–	·
CCOc1ccccc1OCCCOc1ccc(C)cc1Cl	–	–	–	·
CCCNC(=S)N1CC2(C)CN(C(=O)C(=O)OCC)CC(C)(C1)C2=O	–	–	–	–
S=c1[nH]nc(-c2ccco2)n1/N=C/c1cccc(Cl)c1	·	–	·	·
N#CC1=C(N)SC(N)=C(C#N)C1CCc1ccccc1	–	–	–	·
CCN(CC)CCN(C(=O)c1ccc2c(c1)CCCC2)c1nc2ccc(F)cc2s1	–	–	–	–
CC(=O)Nc1nonc1NC(C)=O	–	–	–	–
Cc1nccn1CCCNCc1c(C(=O)N2CCCCCCC2)nc2ccc(Cl)cn12	–	–	–	–
CC(C)c1ccc(OCc2ccc(C(=O)O)o2)cc1	·	–	·	·
CSc1nc(C)cc(OCCNS(=O)(=O)c2ccc(C)cc2)n1	·	–	·	–
CSc1cccc(NC(=S)N(CCCN2CCCC2)Cc2cccn2Cc2ccc(Cl)cc2)c1	–	–	74	–
CS(=O)(=O)N(CC(=O)NCc1ccc2c(c1)OCO2)c1ccc(Cl)cc1	–	–	80	–
Cc1ccc2nc(NC(=O)C3CCCN(S(=O)(=O)c4cccc5nsnc45)C3)sc2c1 (centres undefined)	–	–	64.6	–
Cn1c(=O)c(C(=O)COC(=O)c2cc(C(F)(F)F)nc3ccccc23)c(N)n(Cc2ccccc2)c1=O	–	–	–	–
c1ccc(-c2csc3ncnc(NCC4COc5ccccc5O4)c23)cc1 (centres undefined)	–	–	72	–
Cc1cccc(NC(=S)N=Nc2c(O)n(CN3CCOCC3)c3ccccc23)c1C	–	–	69	·

Screening results as filed in PubChem BioAssay.
